IL1B secr inh = inhibitors of inflammasome signaling (IL-1 beta secretion) | THP-1 LPS/ATP IL-1B secretion, AlphaLISA, 16 h; stronger effect = lower value | hit rate 4.7% among 360,000 | AID 743279 | activity change, % at 57.5 µM; in the data active = activity change below about -50%; inconclusive = mostly about -30% to -49%
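THP-1 cells pretreated 1 hr with compounds (up to 57.5 uM final), then stimulated with LPS (250 ng/mL final) plus ATP (1.25 mM final); secreted IL-1B measured by AlphaLISA after 16 hr, decreased signal indicating inhibition.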
HT1080 IDH1KD tx = kills HT-1080 cells with IDH1 knockdown | HT-1080 IDH1 knockdown viability, ATP luminescence, 48 h | Potency, µM (highest dose often 46.1 µM), without a hit: at the highest dose activity, negative = toxicity, most hits filed as cytotoxic | hit rate 2% among 360,000;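 note: potency is the fitted concentration of half-maximal effect; 0% = DMSO wells and -100% = cell-free medium wells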
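Viability of IDH1-knockdown HT-1080 fibrosarcoma cells was assessed by CellTiter-Glo after 48 h at 37 °C with titrated compound; concentration-effect curves were classified by fit quality and response size.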
DT40 TDP1 no CPT = qHTS for Inhibitors of human tyrosyl-DNA phosphodiesterase 1 (TDP1): qHTS in cells in absence of CPT; AID 686978, 2013; DT40 Tdp1-/- hTDP1 cells, no CPT, ATP luminescence, 48 h; Potency, µM (doses to about 46.2 µM), for inactives: at the top dose activity change, negative = growth inhibition, usual class: inhibitors; hit rate 15% among 420,000; note: potency is the fitted concentration of half-maximal effect; nearly all actives have a fitted effect of over 55% in size
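Compound effects on proliferation are scored in DT40 Tdp1-/-;hTDP1 cells in the absence of CPT. ATP levels (CellTiter-Glo luminescence) are recorded after a ≥48 hr, 37 °C incubation.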
HT1080-NT tox = kills 2HG-producing HT-1080-NT fibrosarcoma cells. HT-1080-NT fibrosarcoma viability, CellTiter-Glo ATP luminescence, 48 h. Potency, µM (series often up to 46.1 µM), without a hit: top-dose activity, negative = less viability, actives largely listed as cytotoxic. hit rate 1.6% among 360,000;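 note: NT is the 2HG producing partner of a matched IDH1 knockdown line; potency is the fitted concentration of half-maximal effect; 0% = DMSO-treated cells and -100% = media-only wells without cells; nearly all actives have a fitted effect of over 55% in size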
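HT-1080-NT; 750 cells/well; 5% FBS RPMI; 48 h compound, 37 degrees C; CellTiter-Glo luminescence; curve fitting and curve-class assignment.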
DT40 TDP1 CPT = DT40-hTDP1 cell growth loss with CPT | chicken DT40 Tdp1-/-;hTDP1 cells + 20 nM CPT, ATP luminescence, 48 h | Potency, µM (highest dose often 46.2 µM), for the others: top-dose activity change, negative = growth inhibition, hits mostly inhibitors | hit rate 12% among 420,000; note: potency is the fitted concentration of half-maximal effect; nearly all actives have a fitted effect of over 55% in size
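Chicken DT40 Tdp1-/- cells stably complemented with human TDP1 were seeded at 400 cells/well in medium containing 20 nM camptothecin, exposed to pin-transferred compounds, and grown at 37 °C for at least 48 hr. Viability was read as ATP luminescence.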
An asterisk follows results filed as active; u = inconclusive; x = no result given; [ ] = another dose, or the depositor's remark. The list is not random: actives were taken first. Their share in the collection is about 19%. Unless noted, calls come from the whole dose curve; as a rule, active = well fitted curve in the direction sought with a large enough effect; inconclusive = small, poorly fitted or top-dose-only effect, or another doubt; inactive = no such curve, though single readings can be large; an effect the other way counts as inactive or inconclusive. Unless noted, % is set by controls: 0 for no effect and ±100 for the full control effect.

SMILES	IL1B secr inh	HT1080 IDH1KD tx	DT40 TDP1 no CPT	HT1080-NT tox	DT40 TDP1 CPT
Cc1ccc(-c2cc(C(F)F)n3ncc(C(=O)Nc4cn(C)nc4C)c3n2)cc1	-11	18%	u	17%	-19%
COc1cc(C(O)CO)ccc1OS(=O)(=O)O (stereo unspecified)	19	16%	-13%	2%	1%
CCOC(=O)Cn1c(=O)c2c(nc(N3CCOCC3)n2C)n(C)c1=O	5	14%	-13%	7%	-4%
CC(C)(C)c1ccc(CNc2ccc([N+](=O)[O-])cn2)cc1	-15	-17%	23µM*	-16%	u
Cc1ccc(S(=O)(=O)NC2CCCC(C(=O)O)C2)cc1 (stereo unspecified)	-9	14%	-3%	14%	-1%
N#Cc1nc(COc2ccc(-c3ccccc3)cc2)oc1N1CCC(C(N)=O)CC1	x	x	18µM*	x	13µM*
Cc1nc2nc(SCC(=O)NCCCN3CCCC3)nn2c(C)c1Cc1ccccc1Cl	-54*	-19%	u	-5%	u
Cc1ccc(-c2noc(CCC(=O)NCCCN3CCN(c4cccc(Cl)c4)CC3)n2)cc1	-67*	u	8.2µM*	u	12µM*
OCCN1CCN(c2nccn3ccnc23)CC1	8	0%	-2%	11%	2%
COc1ccc(-c2ncc(CN3CCC(CO)(Cc4cccc(OC)c4)CC3)cn2)cc1	3	u	u	-24%	u
Cc1ccc(Nc2nc3ccccc3c3nncn23)cc1C	x	x	16µM*	x	8.2µM*
Cc1cc(C(=O)Nc2cccc(-c3ccc(N4CCOCC4)nn3)c2)ccc1[N+](=O)[O-]	-7	-10%	26µM*	-21%	u
Cc1ccc(C(=O)NCCN2C3=NC[C@H](C(C)C)N3C[C@H]2Cc2ccc(O)cc2)cc1Br	-24	-29%	10µM*	-26%	5.2µM*
COc1ccc(-c2ccnc(-c3ccncc3)n2)cc1	16	-5%	16µM*	-11%	u
CC(C)CNC1=CC(=O)CC(c2ccco2)C1 (stereo unspecified)	0	-5%	-5%	0%	-26%
CC(=O)C1=CCC(c2ccc(C)cc2)N(S(=O)(=O)c2ccc(Cl)cc2)C1 (stereo unspecified)	u	u	16µM*	-26%	u
CC(=O)Nc1ccc(NC(=O)CSc2nc3ccccc3nc2N2CCC(C)CC2)cc1	18	-17%	u	-19%	5%
Cc1cc(C(=O)COC(=O)c2ccc(N)c([N+](=O)[O-])c2)c(C)n1Cc1ccc2c(c1)OCO2	13	13%	u	9%	u
Cc1cc(=O)[nH]c2c(C)c(N)ccc12	-1	2%	-6%	-2%	-2%
O=C(COc1ccc([N+](=O)[O-])cc1)Nc1cc(S(=O)(=O)N2CCCCC2)ccc1N1CCCCC1	-3	-15%	u	-6%	-25%
CCC(=O)c1cc(F)c(N2CCN(S(=O)(=O)c3ccc(C)cc3)CC2)cc1C	-9	-2%	21µM*	-19%	u
CCCNC(=O)CCCN1C(=O)CCn2nc(-c3cccn3C)cc21	x	x	10%	x	6%
O=C(O)c1cc(-c2ccccc2)n(-c2ccc(Cl)cc2)n1	20	0%	-1%	-5%	-7%
CCSc1nnc(NC(=O)CSc2nc3c(c(=O)n2CC)SC(C)C3)s1 (stereo unspecified)	53	3%	8.2µM*	2%	13µM*
CCCCNC(=O)c1nc(C2CCN(S(=O)(=O)c3c(F)cccc3F)CC2)oc1-c1ccccc1	23	-5%	18µM*	-8%	9.2µM*
SMILES	IL1B secr inh	HT1080 IDH1KD tx	DT40 TDP1 no CPT	HT1080-NT tox	DT40 TDP1 CPT
CCOc1ccccc1NC(=O)C1CCCN(S(=O)(=O)c2ccc3c(c2)CCCN3C(C)=O)C1 (stereo unspecified)	-11	-10%	15µM*	-2%	26µM*
CCOC(=O)c1ccc(NC(=O)c2c(NCc3cccs3)sc3c2CCCCC3)cc1	x	x	8.2µM*	x	10µM*
COC(=O)c1c(NC(=O)CCCOc2cccc(C)c2)sc2c1C(C(=O)OC)CC2 (stereo unspecified)	x	x	15µM*	x	16µM*
CCOc1ccccc1CNC(=O)C(C)n1nc(C)c2c(C)n(-c3ccccc3)nc2c1=O (stereo unspecified)	-3	-21%	u	-24%	23µM*
CSc1ccccc1OCc1cc(C(=O)N(C)Cc2ccc(C)o2)no1	-67*	1%	u	-1%	16µM*
Cc1ccc(NS(=O)(=O)c2ccc(-c3csc(C)n3)s2)c(C)c1	3	u	16µM*	u	u
CCCNC(=O)C1(C)CCCN(Cc2ccc(Cl)cc2)C1 (stereo unspecified)	0	24%	u	25%	u
CN(C(=O)c1cccc(NC(=O)Cc2ccc(NC(=O)C3CCCN(C(=O)C4CCC4)C3)cc2)c1)C1CCC1 (stereo unspecified)	9	8%	-8%	10%	-5%
O=C(NNC(=O)C(c1ccccc1)c1ccccc1)c1ccccc1O	49	u	u	-16%	18µM*
CCCCc1ccc(NC(=O)CN(C)CC(=O)Nc2ccccc2Cl)cc1	-74*	-12%	23µM*	-21%	u
COc1ccc(CN2C(=O)CCCc3ccccc32)cc1	0	u	21µM*	-19%	u
COCc1cc(C)nc(SCC[N+](C)(C)CC(=O)Nc2cccc(C(F)(F)F)c2)c1C#N	-51*	-11%	u	-22%	21µM*
CCn1cc(C2N3CC4(CC)CN2CC(CC)(C3)C4=O)c2ccccc21 (stereo unspecified)	x	x	18µM*	x	u
CC1CCN(C(=O)c2ccc3c(Cl)c4c(nc3c2)CCCC4)CC1	-5	1%	u	9%	-12%
COc1ccc(-c2c(C)oc3c(CN4CCOCC4)c(O)ccc3c2=O)cc1	-7	-3%	2%	13%	-19%
Cc1cc(C)c2c(N)c(C(=O)Nc3ccccc3Br)sc2n1	-3	-13%	-17%	-1%	-29%
CC1CN(CCC(=O)NCc2ccc3ncccc3c2)Cc2cc(Cl)ccc2O1 (stereo unspecified)	x	x	u	x	-6%[9.04 µM]
O=c1[nH]c2ccc(S(=O)(=O)NCc3ccccc3)cc2[nH]1	8	-1%	-20%	14%	6%
O=C(OCC1OC(n2ccc(=O)[nH]c2=O)C2OC12)c1ccccc1 (stereo unspecified)	-3	10%	-2%	14%	2%
Cc1nnc(SCC(=O)Nc2ccc(N3CCOCC3)cc2)o1	-21	13%	-3%	0%	3%
Cc1ccc[n+](CC(=O)Nc2ccc(N(C)C)cc2)c1	6	1%	-5%	-2%	-10%
O=C(Nc1cccc(-c2ccc(N3CCOCC3)nn2)c1)c1ccccc1Cl	-9	5%	-22%	-4%	-30%
COC(=O)C(Cc1ccc(OC(=O)c2ccccc2Cl)cc1)N1Cc2ccccc2C1=O (stereo unspecified)	-13	-17%	u	-12%	u

High-throughput results: PubChem, National Center for Advancing Translational Sciences (NCATS)
